# Compounds without any hit were thinned out: in the full panel of roughly 83,000, 20% have a hit.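 Percent growth is the endpoint: 0 to 100 indicates growth inhibition (40 means 60% inhibition), 0 means no net growth, and negative values indicate cell death.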 The source made the active and inactive calls. The calls were made as follows: active = growth percent below 10; inactive = the rest.
# Test system: HOP-92 NSCLC
# Assay: NCI-60 one-dose screen, 48 h (100 = growth as untreated, 0 = no growth, -100 = all killed)
# Settings: 10 µM unless noted
row,Compound,growth
1,Cc1cc(=O)[nH]n1-c1cc(Cl)ccc1N,114% (inactive)
2,CC(C)OC1=C(Cl)C(=O)c2ccccc2C1=O,99.8% (inactive)
3,Cc1ccc(N=c2nc3sc4c(C)ccc(C)c4n3c(N)c2C#N)cc1,76.6% (inactive)
4,COc1cc2nc(SCc3cc(OC)c(OC)c(OC)c3)n(-c3ccccc3OC)c(=O)c2cc1OC,65.8% (inactive)
5,CC(C)(C)[Si](C)(C)OC1[C@@H](CNC(=O)NC(=O)CCl)O[C@@H](n2cnc3c(N)ncnc32)[C@H]1O[Si](C)(C)C(C)(C)C (some centres undefined),-79.2% (active)
6,CCN1CCN(C(=S)SCC(=O)Nc2nc3ccc(OC)cc3s2)CC1,83.8% (inactive)
7,O=c1[nH]c(-c2ccncc2)nc2sc3c(c12)CCCCCC3,-25.1% (active)
8,COc1ccc(-c2c(-c3cc4c(c(OC)c3OC)OCO4)noc2N)cc1,15.3% (inactive)
9,c1ccc(-c2n(Cc3ccc4ccccc4n3)c3ccccc3[n+]2Cc2ccc3ccccc3n2)cc1,-18.8% (active)
10,CC(=O)c1cc(C)c(OC(=O)c2ccccc2)c(C)c1,96.1% (inactive)
11,Oc1ccccc1/C=N/Nc1nc2ccccc2s1,44.5% (inactive)
12,COCCOC1=C(Cl)C(=O)c2ccccc2C1=O,-17.3% (active)
13,O=C1NC(=O)C(CSc2ccccc2)(c2ccccc2)N1 (centres undefined),90.8% (inactive)
14,O=C1C(OCCOc2ccccc2)=C(OCCOc2ccccc2)C(=O)c2ccccc21,102% (inactive)
15,COC(=O)/C=C1/CCC2C3CCC4=CC(=O)C(Br)CC4(C)C3C(=O)CC12C (centres undefined),76.6% (inactive)

# Test system: NCI-H522 lung
# Assay: as above
# Settings: 10 µM
row,Compound,growth
1,O=[N+]([O-])c1cc2c(cc1Br)-c1ccccc1C2,77.6% (inactive)
2,Clc1ccc(Nc2nc(Nc3ccccc3)nc(Nc3ccc(-c4cc(-c5ccc(Cl)cc5)on4)cc3)n2)cc1,26.2% (inactive)
3,Cc1cc(=O)c2c(C)ccc(C)c2[nH]1,96.2% (inactive)
4,COc1cccc(C2CC(=O)Nc3cc4c(cc32)OCO4)c1OC (centres undefined),87.4% (inactive)
5,COc1ccccc1CNCCCCCCCCCCCCN1C(=O)c2ccc3c4c(ccc(c24)C1=O)C(=O)N(CCCCCCCCCCCCNCc1ccccc1OC)C3=O,87% (inactive)
6,O=C1C=CC(=O)N1CCCCCCCCCCN1C(=O)C=CC1=O,-60.7% (active)
7,Cc1nc2nc(C(F)(F)F)[nH]c2nc1C,90.1% (inactive)
8,Fc1ccccc1Nc1ccc2nnc(-c3ccncc3)n2n1,-74.5% (active)
9,NC(=O)c1nc2c([nH]c1=O)CCCC2,91.6% (inactive)
10,O=C(NCc1cccnc1)c1ccc([N+](=O)[O-])o1,-66.5% (active)
11,N#CC1=C(N)Oc2cc(N)ccc2C1c1ccc(F)cc1 (centres undefined),54.1% (inactive)
12,CC1SC(c2cccc(Oc3ccccc3)c2)N(CCc2cccs2)C1=O (centres undefined),-50.8% (active)
13,O=S(=O)(Nc1ncccn1)c1ccc(Nc2ccc3nnc(-c4ccncc4)n3n2)cc1,113% (inactive)
14,O=C1NC(=S)S/C1=C\c1cccc([N+](=O)[O-])c1,107% (inactive)
15,Clc1ccccc1Nc1ccc2nnc(-c3ccncc3)n2n1,-55.8% (active)
16,COc1cc(CNCCCN2C(=O)c3ccc4c5c(ccc(c35)C2=O)C(=O)N(CCCNCc2cc(OC)c(OC)c(OC)c2)C4=O)cc(OC)c1OC,-80.7% (active)
17,COc1ccc(OC)c(C2C(C#N)=C(N)Oc3cc(O)ccc32)c1 (centres undefined),80.3% (inactive)
18,O=C1c2ccccc2C(=O)c2c(Nc3ccc(CCO)cc3)ccc(O)c21,71.5% (inactive)
19,CCOC(=O)c1c(Cl)c2c(n1Cc1ccc(OC)cc1)-c1oncc1CCC2,95.4% (inactive)
20,Cc1oc2c(c1C(=O)N1CC[C@@H](N)C1)C(=O)c1c(c(O)c3ccccc3c1O)C2=O,21% (inactive)
21,O=C1c2[nH]cc(CN[C@@H]3CCCN3)c2C(=O)c2c1c(O)c1ccccc1c2O,-85.1% (active)
22,O=C1C(N2CCOCC2)=Cc2cccc3cccc1c23,89.4% (inactive)
23,COc1ccc(Cn2c(Br)c3c(c2-c2cc(OC)c(OC)c(OC)c2)CCc2sc(N)nc2-3)cc1,-11.4% (active)
24,Nc1nc2c(s1)CCc1c-2c(Br)n(Cc2ccccc2)c1Br,-74.9% (active)

# Source: PubChem BioAssay (NCI)
